Results reported in ChEMBL document CHEMBL3988442, “University of Dundee, Small-Polar-MMV Screening Library” (2021).
“And” between values parts separate entries of the source, which are not always exact repeats. Identical values can stand only once. For part of these data: Results with a measured potency or affinity are listed apart.

How the values were obtained:
Design in all cases: scale not given: direction of the effect not stated beside the values
[1] = molecular target: Protein translocase subunit SecA (Escherichia coli (strain K12)) (UniProt P10408); test: Assay to Identify E. coli SecA ATPase Inhibitors; type: functional; conditions: 30 µM
Protein translocase subunit SecA (Escherichia coli (strain K12)), sequence (P10408 whole entry): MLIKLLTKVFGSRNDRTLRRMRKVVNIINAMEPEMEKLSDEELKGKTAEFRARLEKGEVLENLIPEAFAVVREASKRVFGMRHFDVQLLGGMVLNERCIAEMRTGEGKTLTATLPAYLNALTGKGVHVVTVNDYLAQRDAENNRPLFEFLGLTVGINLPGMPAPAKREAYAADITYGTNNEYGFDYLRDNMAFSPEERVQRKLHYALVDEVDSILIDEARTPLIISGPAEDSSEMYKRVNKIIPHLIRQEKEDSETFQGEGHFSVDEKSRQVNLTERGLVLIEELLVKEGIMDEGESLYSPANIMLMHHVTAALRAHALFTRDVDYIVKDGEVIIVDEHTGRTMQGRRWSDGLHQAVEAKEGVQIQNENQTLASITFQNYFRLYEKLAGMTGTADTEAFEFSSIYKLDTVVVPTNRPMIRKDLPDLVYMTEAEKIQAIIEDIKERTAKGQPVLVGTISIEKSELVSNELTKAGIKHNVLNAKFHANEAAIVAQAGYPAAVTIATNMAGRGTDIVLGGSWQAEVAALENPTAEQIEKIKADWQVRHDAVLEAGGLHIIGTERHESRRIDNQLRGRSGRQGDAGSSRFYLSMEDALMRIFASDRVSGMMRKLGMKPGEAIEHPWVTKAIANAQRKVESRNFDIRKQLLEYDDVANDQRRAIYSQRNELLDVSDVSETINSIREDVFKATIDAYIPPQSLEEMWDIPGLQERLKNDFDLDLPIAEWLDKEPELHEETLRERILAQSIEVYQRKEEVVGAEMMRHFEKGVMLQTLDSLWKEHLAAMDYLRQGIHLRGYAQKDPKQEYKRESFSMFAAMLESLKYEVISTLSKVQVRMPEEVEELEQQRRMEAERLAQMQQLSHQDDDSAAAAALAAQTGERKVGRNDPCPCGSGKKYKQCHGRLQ

[2] = molecular target: T1, Ubiquitin-activating enzyme e1, putative (Leishmania donovani (strain BPK282A1)) (UniProt E9BSI1); test: Leishmania donovani Ubiquitin Activating Enzyme (LdE1); type: functional; conditions: 30 µM
T1 sequence (whole entry): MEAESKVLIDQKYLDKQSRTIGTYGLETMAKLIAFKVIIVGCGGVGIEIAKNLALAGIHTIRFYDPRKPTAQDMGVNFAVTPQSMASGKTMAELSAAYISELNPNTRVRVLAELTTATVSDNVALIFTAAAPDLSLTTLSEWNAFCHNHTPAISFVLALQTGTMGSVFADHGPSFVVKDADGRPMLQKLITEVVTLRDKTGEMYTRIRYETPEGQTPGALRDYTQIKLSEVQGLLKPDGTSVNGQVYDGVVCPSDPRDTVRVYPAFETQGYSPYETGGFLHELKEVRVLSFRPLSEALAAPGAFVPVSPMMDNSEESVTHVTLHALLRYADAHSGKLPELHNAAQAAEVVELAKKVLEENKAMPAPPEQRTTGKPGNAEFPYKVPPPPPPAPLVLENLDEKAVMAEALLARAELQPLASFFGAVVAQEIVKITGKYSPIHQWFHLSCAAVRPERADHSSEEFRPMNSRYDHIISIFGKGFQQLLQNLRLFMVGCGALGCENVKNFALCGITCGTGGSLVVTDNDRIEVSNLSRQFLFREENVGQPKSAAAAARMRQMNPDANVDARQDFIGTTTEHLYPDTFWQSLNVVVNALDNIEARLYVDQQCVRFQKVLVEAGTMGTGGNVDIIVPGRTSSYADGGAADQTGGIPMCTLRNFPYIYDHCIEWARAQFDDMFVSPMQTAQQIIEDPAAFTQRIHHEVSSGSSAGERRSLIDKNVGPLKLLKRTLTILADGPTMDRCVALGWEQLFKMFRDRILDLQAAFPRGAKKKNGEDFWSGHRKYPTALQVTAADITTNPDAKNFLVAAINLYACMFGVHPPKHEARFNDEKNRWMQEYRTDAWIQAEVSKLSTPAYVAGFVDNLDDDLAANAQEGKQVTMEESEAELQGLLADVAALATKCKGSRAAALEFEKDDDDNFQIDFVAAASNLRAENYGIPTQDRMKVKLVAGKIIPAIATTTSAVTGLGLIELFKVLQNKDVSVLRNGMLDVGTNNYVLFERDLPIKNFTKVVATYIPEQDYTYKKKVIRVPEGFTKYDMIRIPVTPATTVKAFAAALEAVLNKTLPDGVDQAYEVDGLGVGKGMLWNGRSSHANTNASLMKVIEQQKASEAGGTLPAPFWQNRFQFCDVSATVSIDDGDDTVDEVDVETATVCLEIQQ

[3] = molecular target: Sialic acid-binding Ig-like lectin 9 (Homo sapiens) (UniProt Q9Y336); test: Hs-Siglec9 ALPHAscreen SOP 20170721; conditions: 10 µM
Sialic acid-binding Ig-like lectin 9 (Homo sapiens), sequence (Q9Y336 whole entry): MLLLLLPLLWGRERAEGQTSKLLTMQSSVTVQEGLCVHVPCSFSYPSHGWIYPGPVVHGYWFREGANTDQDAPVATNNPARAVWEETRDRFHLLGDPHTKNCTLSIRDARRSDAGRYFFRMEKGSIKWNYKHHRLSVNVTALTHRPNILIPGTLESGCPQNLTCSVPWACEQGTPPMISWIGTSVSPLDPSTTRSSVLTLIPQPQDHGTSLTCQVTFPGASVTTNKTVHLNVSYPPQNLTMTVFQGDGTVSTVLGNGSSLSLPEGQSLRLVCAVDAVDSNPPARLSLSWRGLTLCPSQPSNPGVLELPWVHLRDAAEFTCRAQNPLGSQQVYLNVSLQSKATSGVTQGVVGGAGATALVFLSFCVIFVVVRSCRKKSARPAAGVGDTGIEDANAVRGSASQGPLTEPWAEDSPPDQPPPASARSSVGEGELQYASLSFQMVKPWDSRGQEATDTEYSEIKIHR

Trypanosoma cruzi = test: Trypanosoma cruzi phosphomannomutase and mannose-1-phosphate guanylyltransferase assay; type: functional; conditions: 10 µM
[4] = molecular target: T2, Arginase-2, mitochondrial (Homo sapiens) (UniProt P78540); test: in vitro enzyme assay to detect the production of urea directly proportional to the activity of Arginase II; type: functional; also: in the data most compounds retested in dose-response had high values
T2 sequence (whole entry): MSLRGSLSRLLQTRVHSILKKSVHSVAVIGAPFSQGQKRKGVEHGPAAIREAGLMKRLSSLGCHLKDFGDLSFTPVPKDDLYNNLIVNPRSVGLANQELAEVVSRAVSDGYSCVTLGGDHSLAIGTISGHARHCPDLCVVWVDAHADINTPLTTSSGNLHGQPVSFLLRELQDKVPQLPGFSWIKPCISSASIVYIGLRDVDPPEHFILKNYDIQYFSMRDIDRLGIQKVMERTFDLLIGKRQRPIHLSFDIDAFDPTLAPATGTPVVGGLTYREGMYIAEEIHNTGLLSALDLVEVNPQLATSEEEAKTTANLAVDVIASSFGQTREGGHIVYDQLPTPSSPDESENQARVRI

[5] = molecular target: T3, Proteasome subunit beta (Trypanosoma cruzi) (UniProt O96673); test: Trypanosoma cruzi proteasome chymotrypsin-like activity (TcProtChymo) assay.; also: in the data most compounds retested in dose-response had high values; type: functional; conditions: 9.37 µM
T3 sequence (whole entry): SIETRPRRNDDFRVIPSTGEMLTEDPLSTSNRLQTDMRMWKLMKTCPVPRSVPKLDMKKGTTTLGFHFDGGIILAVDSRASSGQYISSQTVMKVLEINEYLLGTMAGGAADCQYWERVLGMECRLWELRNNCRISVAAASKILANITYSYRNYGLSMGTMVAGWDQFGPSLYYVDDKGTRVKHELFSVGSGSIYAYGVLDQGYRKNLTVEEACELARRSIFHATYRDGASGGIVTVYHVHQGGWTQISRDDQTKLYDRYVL

N/A = test: Trypanosoma cruzi proteasome luciferase counter-screen; type: functional; conditions: 9.37 µM
Homo sapiens = organism: Homo sapiens; test: To identify inhibition of the IFN signalling (Jak-Stat) pathway via expression of an eGFP reporter gene under the control of an IFN-stimulated response element (ISRE) containing MxA promoter.; type: functional; conditions: 30 µM
[6] = molecular target: T4, Tyrosyl-tRNA synthetase, putative (Trypanosoma cruzi (strain CL Brener)) (UniProt Q4DSP6); test: Trypanosoma cruzi tyrosyl tRNA synthetase (TcYRS) _High Tyrosine SOP; type: functional; conditions: 30 µM; also: in the data most compounds retested in dose-response had high values
T4 sequence (whole entry): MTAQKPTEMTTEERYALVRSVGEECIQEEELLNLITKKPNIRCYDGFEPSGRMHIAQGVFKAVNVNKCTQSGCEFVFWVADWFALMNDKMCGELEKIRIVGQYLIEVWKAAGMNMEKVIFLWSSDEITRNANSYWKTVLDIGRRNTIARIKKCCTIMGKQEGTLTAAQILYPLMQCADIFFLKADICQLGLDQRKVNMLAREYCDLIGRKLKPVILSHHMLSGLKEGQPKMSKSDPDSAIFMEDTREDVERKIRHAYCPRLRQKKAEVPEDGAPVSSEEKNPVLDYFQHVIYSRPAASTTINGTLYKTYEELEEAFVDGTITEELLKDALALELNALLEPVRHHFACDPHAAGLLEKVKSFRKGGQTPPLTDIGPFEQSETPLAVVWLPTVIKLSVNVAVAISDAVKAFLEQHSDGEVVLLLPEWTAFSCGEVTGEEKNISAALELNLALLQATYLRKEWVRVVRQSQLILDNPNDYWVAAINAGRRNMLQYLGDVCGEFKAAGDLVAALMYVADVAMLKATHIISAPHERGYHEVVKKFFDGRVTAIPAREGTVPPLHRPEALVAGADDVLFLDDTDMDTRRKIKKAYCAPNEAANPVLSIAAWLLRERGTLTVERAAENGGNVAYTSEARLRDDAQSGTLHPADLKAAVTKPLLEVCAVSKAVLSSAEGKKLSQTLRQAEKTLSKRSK

[7] = molecular target: T4, Tyrosyl-tRNA synthetase, putative (Trypanosoma cruzi (strain CL Brener)); test: Trypanosoma cruzi tyrosyl tRNA synthetase (TcYRS) SOP; type: functional; conditions: 30 µM
[8] = molecular target: Chromo domain-containing protein 1 (Saccharomyces cerevisiae (strain ATCC 204508 / S288c) (Baker's yeast)) (UniProt P32657); test: ScCHD-1 Enzyme Inhibition Assay; type: functional; conditions: 30 µM; also: in the data most compounds retested in dose-response had high values
Chromo domain-containing protein 1 (Saccharomyces cerevisiae (strain ATCC 204508 / S288c) (Baker's yeast)), sequence (P32657 whole entry, the tested form may be a part): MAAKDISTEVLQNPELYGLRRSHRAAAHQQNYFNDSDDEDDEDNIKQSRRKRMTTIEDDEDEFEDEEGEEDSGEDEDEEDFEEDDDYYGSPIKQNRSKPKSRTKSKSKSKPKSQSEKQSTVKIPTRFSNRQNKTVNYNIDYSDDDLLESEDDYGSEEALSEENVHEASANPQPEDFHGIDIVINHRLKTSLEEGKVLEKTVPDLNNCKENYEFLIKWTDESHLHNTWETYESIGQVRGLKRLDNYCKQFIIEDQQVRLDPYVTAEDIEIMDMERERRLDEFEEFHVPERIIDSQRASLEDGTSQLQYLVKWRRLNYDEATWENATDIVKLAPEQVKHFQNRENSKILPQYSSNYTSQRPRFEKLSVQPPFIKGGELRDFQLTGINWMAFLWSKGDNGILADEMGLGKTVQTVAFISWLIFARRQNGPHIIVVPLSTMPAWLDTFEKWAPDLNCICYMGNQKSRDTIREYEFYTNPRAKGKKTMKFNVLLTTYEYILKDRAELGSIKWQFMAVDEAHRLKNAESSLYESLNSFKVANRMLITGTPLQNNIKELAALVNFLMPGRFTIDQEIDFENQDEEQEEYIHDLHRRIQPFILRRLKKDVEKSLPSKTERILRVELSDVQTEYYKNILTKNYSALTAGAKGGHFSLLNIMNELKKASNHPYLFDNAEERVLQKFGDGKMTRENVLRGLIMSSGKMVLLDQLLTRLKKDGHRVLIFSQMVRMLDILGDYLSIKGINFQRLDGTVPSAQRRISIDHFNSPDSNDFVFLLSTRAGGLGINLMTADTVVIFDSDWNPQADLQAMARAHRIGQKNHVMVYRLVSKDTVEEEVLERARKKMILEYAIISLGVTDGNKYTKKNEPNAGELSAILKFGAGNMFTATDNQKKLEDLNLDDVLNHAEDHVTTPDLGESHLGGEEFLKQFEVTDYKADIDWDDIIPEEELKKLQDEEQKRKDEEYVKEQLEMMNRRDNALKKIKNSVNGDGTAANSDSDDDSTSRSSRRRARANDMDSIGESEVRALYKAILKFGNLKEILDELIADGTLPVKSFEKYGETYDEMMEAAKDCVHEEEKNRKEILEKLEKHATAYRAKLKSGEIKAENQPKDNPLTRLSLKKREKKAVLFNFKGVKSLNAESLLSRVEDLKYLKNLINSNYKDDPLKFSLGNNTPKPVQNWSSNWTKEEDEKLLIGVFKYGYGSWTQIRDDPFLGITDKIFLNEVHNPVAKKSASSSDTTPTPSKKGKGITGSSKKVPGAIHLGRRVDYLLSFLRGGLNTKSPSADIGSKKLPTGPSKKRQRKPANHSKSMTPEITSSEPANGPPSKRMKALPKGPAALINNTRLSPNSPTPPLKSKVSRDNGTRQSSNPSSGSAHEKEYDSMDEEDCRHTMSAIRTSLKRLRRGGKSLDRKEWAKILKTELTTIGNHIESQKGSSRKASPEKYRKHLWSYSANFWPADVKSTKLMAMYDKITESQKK

[9] = molecular target: AMP-activated protein kinase, AMPK (Homo sapiens) (UniProt P54646+O43741+P54619+Q9UGJ0+Q9Y478+Q13131+Q9UGI9); test: AMP-dependent Kinase enzyme assay. An in vitro enzyme assay that detects ADP turnover that is directly proportional to AMPK activity. This uses naive AMPK that is activated during the assay with MK-8722; type: functional; conditions: 30 µM

Row | Structure (SMILES) | Percent Effect [1] | Percent Effect [2] | Percent Effect [3] | Percent Effect (Trypanosoma cruzi) | Percent Effect ([4]; 33.3 µM) | Percent Effect [5] | Percent Effect (N/A) | Percent Effect (Homo sapiens) | Percent Effect [6] | Percent Effect [7] | Percent Effect [8] | Percent Effect ([4]; 30 µM) | Percent Effect [9]
1 | Cc1nc(C)n(CC2CCCN2Cc2nc(N)c3ccccc3n2)n1 (stereo unspecified) | -1.49% | 21.3% | -3.38% | 3.81% | -3.1% | 16.4% and 18.4% and 30.6% | 8.36% and 7.38% | 8.71% | 6.84% | 15.4% | -17.8% | – | –
2 | Cc1cnc(CN(C)C2CCN(CCc3cnn(C)c3)C2)o1 (stereo unspecified) | -3.84% | 0% | 0.368% | -1% | 2.66% | 3.65% | – | 2.79% | 4.74% | 5.13% | -8.2% | – | –
3 | CCCN(CC)C(=O)c1cc2c(c3ccccc3n2C)n1C(=O)N(C)C | -6.54% | 11.7% | 4.77% | 0.292% | 4.05% | 6.27% | – | -7.65% | 6.84% | 10.3% | -0.293% | – | –
4 | Cc1nc(C)c(C(=O)OCCNc2ncccc2C#N)s1 | -3.81% | 10.4% | 12.8% | -7.09% | 1.02% | 71.6% and 65.6% and 62.3% | 28.5% and 30.6% | 32.9% | 2.94% | 9.41% | 0.0387% | – | –
5 | COc1cccc(-c2noc(C3CCN(Cc4cccs4)C3)n2)c1 (stereo unspecified) | 4.18% | 4% | -7.16% | -5.33% | 1.77% | 57.3% and 54.2% and 60.1% | 26.2% and 26.8% | 16% | -3.17% | 7.5% | -23.7% | – | –
6 | Cc1cc(CNc2cc(Cl)ccc2OCCS(C)(=O)=O)no1 | -0.942% | 5.13% | -13.6% | 7.42% | -1.23% | -4.01% | – | -4.69% | 2.39% | 10.8% | 0.127% | – | –
7 | Cc1ccc(NC(=O)C2CSCN2C(=O)c2cc[nH]n2)c(C)c1 (stereo unspecified) | -2.87% | 5.13% | 9.07% | 4.79% | -0.41% | 0.768% | – | -8.73% | 3.35% | 20.5% | -1.03% | – | –
8 | CN(C)[C@H]1CCCCN(C(=O)CCc2csc(N)n2)C1 | -6.59% | 2.7% | -1.59% | 1.46% | -0.35% | 9.76% | – | -5.61% | 3.72% | 7.32% | 0.286% | 2.7% | –
9 | Cc1ccc(N2CC[C@H]3O[C@@H](C(=O)NCc4ccco4)CC[C@H]32)nn1 | -3.84% | 11.7% | -7.1% | 0.487% | 4.05% | 34.9% and 42.6% and 44.7% | 17.7% and 15.6% | 2.02% | 12.1% | 12.8% | -1.01% | – | –
10 | O=S(=O)(NCC1(O)CCOc2ccccc21)c1ccc(Br)s1 (stereo unspecified) | -7.03% | 2.74% | -1.37% | -3.72% | -1.82% | 4.97% | – | 21.1% | – | – | -2.54% | – | 6.4%
11 | CN(C)c1cc(CNC(=O)Nc2ccc(F)cc2)ccn1 | 2.4% | 17.9% | -9.83% | 3.29% | 0.41% | 47.8% and 47.4% and 50.2% | 25.9% and 25.6% | 6.94% | 7.18% | 25.3% | -3.18% | – | –
12 | CCc1nnc2n1CCN(Cc1csc(-c3ccc(C)o3)n1)C2 | -2.83% | 10.3% | -4.26% | 7.42% | 1.23% | 36.4% and 37.5% and 36.1% | 6.53% and 0.633% | 4.79% | 8.13% | 22.9% | -6.08% | – | –
